The record followed here is PubChem BioAssay (NCI).

Compounds without any hit were thinned out: in the full panel of roughly 83,000, 20% have a hit.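 Method: cells in 96-well plates; compound added at one concentration; 48 h incubation; percent growth measured; values under 10 scored active.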 The source made the active and inactive calls.

The assay deals with HL-60(TB) leukemia. The assay can be described thus: NCI-60 one-dose screen, 48 h (100 = growth as untreated, 0 = no growth, -100 = all killed). The note with it: 10 µM unless noted.
For `COc1ccc(/C=C/C(=O)c2ccc(NC(=O)CSc3nc4c([nH]3)c(=O)n(C)c(=O)n4C)cc2)cc1OC`, the growth is 99.5% (inactive). The result for `CCNC(=O)Oc1ccc(/C(=C(\C)c2ccc(Cl)cc2)c2ccc(OCCN(CC)CC)cc2)cc1` reads 23.9% (inactive). The result for `COc1cc(C2C3=C(COC3=O)Nc3c2ccc2c3CCCC2)cc2c1OCO2` (stereo not given) reads -6.76% (active). The result for `CN[C@@H]1C[C@H]2O[C@@](C)([C@@H]1OC)n1c3ccccc3c3c4c(c5c6ccccc6n2c5c31)C(=O)N[C@H]4O` reads -40.8% (active); that for `Cc1cc(N2CCCC2)nc(NC2CCCC(Nc3ccnc4cc(Cl)ccc34)C2)n1` (stereo not given), -68.5% (active); that for `CN1C(=O)/C(=C/c2ccc(C(=O)Nc3ncc(Cc4ccccc4Cl)s3)cc2)SC1=S`, 73.1% (inactive).

Take `Cc1ccccc1-n1nnc(C(=O)Nc2nc(-c3ccccc3)c(-c3ccccc3)s2)c1C`: the growth was 89.1% [50 µM] (inactive). For the molecule `O=C(CCc1nnc2sc(-c3ccccc3)nn12)c1nc2ccccc2[nH]1`, the growth was 105% (inactive). The result for `Clc1ccc(N/N=C(/c2ccccc2)c2ccccn2)nc1` reads 3.11% (active); that for `CN1c2ccccc2S(=O)(=O)n2c(SCC(=O)Nc3nc4ccc(F)cc4s3)nnc21`, 105% (inactive); that for `CC(C)CCC[C@@H](C)[C@H]1CCC2C3=CCn4c(=O)ccc(=O)n4C3CC[C@@]21C` (stereo not given in full), -43.3% (active). The result for `Nc1ccccc1NC(=O)c1ccc(CN2CCC/C(=C\c3cccc(Cl)c3)C2=O)cc1` reads -24.5% (active); that for `NC1=NC(c2cccc(Br)c2)c2sc3ccc(Cl)cc3c2N1` (stereo not given), 102% (inactive). The result for `CC(C)(C)OC(=O)N[C@@H](Cc1ccccc1)C(=O)N(Cc1ccccc1)C1(C(=O)NCc2ccccc2)CCN(Cc2ccccc2)CC1` reads 7.23% (active). In the case of `CNCCCNc1nc2ccccc2c2c(=O)c3cc(F)ccc3sc12`, the growth is -5.1% (active). With `C[C@H]1Oc2cc(cnc2N)-c2c(nn(C)c2C#N)CN(C)C(=O)c2ccc(F)cc21` the figure was 77% (inactive); with `C=CC(=O)OCCCCCCCC`, 88.6% (inactive); with `O=C(/C=C/c1ccccc1Cl)c1cccc(OCCCCOc2cccc(C(=O)/C=C/c3ccccc3Cl)c2)c1`, 105% (inactive). The result for `CC1(C)OC(=O)C(c2ccsc2)C(=O)O1` reads 112% (inactive); that for `O=c1ccn(Cc2cn(-c3c4ccccc4nc4ccccc34)nn2)c(=O)[nH]1`, 75.7% (inactive). With `CCN(C(=O)Nc1cccc2ccccc12)c1ccccc1` the figure was 102% (inactive). As for `Cc1nc(N)nc(SCc2ccccc2)c1Br`, the growth was 53.2% (inactive). For `CC(=O)OC1CC2C3CCC4C[C@@H](NC(=O)C=C(C)C)CC[C@]4(C)C3CC[C@]2(C)[C@H]1C(C)N(C)C` (stereo not given in full), the growth was -49.6% (active). With `COC(=O)c1c[nH]c2cc(OC(C)C)c(OC(C)C)cc2c1=O` the figure was 106% (inactive); with `NS(=O)(=O)c1ccc(N2CC(c3nc4ccccc4[nH]3)CC2=O)cc1` (stereo not given), 99.4% (inactive). The result for `Cc1ccc2c(n1)C(=O)C(Cl)=C(Nc1ccccc1C(C)C)C2=O` reads -15.3% (active); that for `C=C(C)[C@@H]1CC[C@]2(C(=O)N3CCNCC3)CC[C@]3(C)[C@H](CC[C@@H]4[C@@](C)(CCC(=O)N5CCNCC5)[C@H](C(=C)C)CC[C@]43C)[C@@H]12`, 61% (inactive).

In the case of `CCN(CCO)CC(=O)c1cc(Cl)cc(Cl)c1Cl`, the growth was 106% (inactive). The result for `Cc1cc(=O)[nH]c(NN=C2CCCC2)n1` reads 94.6% (inactive); that for `Clc1ccc2c(NCCCNc3nc(-n4ccnc4)nc4ccccc34)ccnc2c1`, 69.4% (inactive); that for `COc1ccc(NC(=O)n2nc(/C=C\c3ccc(O)c(OC)c3)cc2/C=C\c2ccc(O)c(OC)c2)cc1`, 5.32% (active).

As to `N[C@H]1CCC[C@@H]1NCCCCN1C(=O)c2cccc3cc([N+](=O)[O-])cc(c23)C1=O`, the growth was 29.4% (inactive). With `COc1ccc(C(=O)COc2cccc(/C=C3\Oc4ccc5ccccc5c4C3=O)c2)cc1` the figure was 90.7% (inactive); with `CC(C)(CNC1CCCCC1)OC(=O)c1ccccc1`, 95.3% (inactive); with `COc1ccc(C(=O)N2c3ccccc3Sc3ccccc32)c(OC)c1`, 0.583% (active). With `CC(=O)Nc1c(C)cc(C)cc1C` the figure was 99.8% (inactive). For `CC1CCCCN1C(=S)Nc1ccc(S(=O)(=O)N2CCCCC2)cc1` (stereo not given), the growth was 102% (inactive). The result for `CC[C@@H]1NC(=O)[C@H]([C@H](O)[C@H](C)C/C=C/c2ccc(CN3C(=O)CCCC3=O)cc2)N(C)C(=O)[C@H](C(C)C)N(C)C(=O)[C@H](CC(C)C)N(C)C(=O)[C@H](CC(C)C)N(C)C(=O)[C@@H](C)NC(=O)[C@H](C)NC(=O)[C@H](CC(C)C)N(C)C(=O)[C@H](C(C)C)NC(=O)[C@H](CC(C)C)N(C)C(=O)CN(C)C1=O` reads 61.3% (inactive); that for `O=C(C[C@@]1(O)C(=O)Nc2c(Cl)ccc(Cl)c21)c1ccc(C2CC2)cc1`, -17.8% (active); that for `COc1cccc(NC(=O)OC(C)C)c1`, 72.7% (inactive).
